The text below walks through data of PubChem BioAssay.

Test [1] in a line: compounds binding Alexa647 anti-His antibody – biochemical, small-molecule microarray, 635 nm fluorescence, artefact control for SMM control protein annotation, primary screen (AID 1128).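 Also: score merges feature fluorescence with signal-to-noise for each printed compound spot.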 Conditions: higher = more signal.
For test [2], the system named is Human papillomavirus type 1a E7 protein (residues 1-88). Put plainly: HPV1a E7 small-molecule binders, primary screen, biochemical, small-molecule microarray, residues 1-88, 635 nm (AID 1129). The following applies: small-molecule microarray binding, fluorescence 635 nm; higher = more signal.
Test [3] concerns the target Focal adhesion kinase 1 (Homo sapiens) (UniProt Q05397). Put plainly: PTK2 protein binding on printed compound slides – biochemical, small-molecule microarray, 635/667 nm fluorescence, BSA, DTT, primary screen (AID 1130).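 Also: composite of spot emission at 667 nm and signal to noise over triplicate slides.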 The following applies: 635 nm fluorescence, higher = more signal.
The test system of test [4] is Fibrinogen (Alexa647-labelled). Nature of the test: Alexa647-fibrinogen binding to printed small molecules – biochemical, small-molecule microarray, 635/667 nm fluorescence, artefact control for SMM control-protein annotation, profiling panel (AID 1131).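 Also: z-score merges 667 nm fluorescence with per-spot signal-to-noise over triplicate slides.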 Conditions: fibrinogen-A647 binding fluorescence, higher = more signal.
Test [5] has as its target Follistatin (Homo sapiens) (UniProt P19883). Nature of the test: FST protein binding to printed compounds – biochemical, small-molecule microarray, 635/667 nm fluorescence, primary screen (AID 1132). The following applies: 635 nm fluorescence, higher = more signal.
Test [6] deals with Fibroblast growth factor 2 (Homo sapiens) (UniProt P09038). Put plainly: basic fibroblast growth factor binding to printed compounds – biochemical, small-molecule microarray, 635/667 nm fluorescence, primary screen (AID 1133). Conditions: FGF2, fluorescence 635/667, higher = more signal.
The nature of test [7]: JC-1 mitochondrial potential readout, lung cancer cells – cell-based, A549, JC-1 fluorescence, basal, 24 h, 100 nL, profiling panel (AID 1138).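 Also: A549 lung adenocarcinoma cells under basal conditions with no added stimulus; test concentration not given here.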 Conditions: higher = more signal.
The subject of the next test is Lefty1. Put plainly: Lefty1 protein binding to printed compounds – biochemical, small-molecule microarray, 635/667 nm fluorescence, primary screen (AID 1139). The following applies: fluorescence 635/667, higher = more signal.
For test [8], the system named is wheat germ agglutinin (Triticum aestivum), Alexa647-labelled. Put plainly: Alexa647-WGA lectin binding to printed small molecules – biochemical, small-molecule microarray, 635/667 nm fluorescence, artefact control for SMM control-protein annotation, profiling panel (AID 1140).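 Also: score merges 667 nm feature emission with signal to noise over triplicate slides.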 Conditions: WGA-A647 binding, 635 nm fluorescence, higher = more signal.
Test [9] concerns the target Luciferin 4-monooxygenase (Photinus pyralis) (UniProt P08659). Nature of the test: inhibition of purified Photinus pyralis luciferase – biochemical, luminescence, purified enzyme, 2006 set, primary screen (AID 1141).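 Also: cell-free assay with purified firefly luciferase at 100 ng per well in PBS; test concentration not given here.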 Conditions: purified firefly luciferase, SteadyGlo luminescence, 30 min; higher = more signal, called active from +8 up or from −8 down.

Calls of active or inactive are those of the source.

Fibroblast growth factor 2 (Homo sapiens), sequence (P09038 whole entry, looked up): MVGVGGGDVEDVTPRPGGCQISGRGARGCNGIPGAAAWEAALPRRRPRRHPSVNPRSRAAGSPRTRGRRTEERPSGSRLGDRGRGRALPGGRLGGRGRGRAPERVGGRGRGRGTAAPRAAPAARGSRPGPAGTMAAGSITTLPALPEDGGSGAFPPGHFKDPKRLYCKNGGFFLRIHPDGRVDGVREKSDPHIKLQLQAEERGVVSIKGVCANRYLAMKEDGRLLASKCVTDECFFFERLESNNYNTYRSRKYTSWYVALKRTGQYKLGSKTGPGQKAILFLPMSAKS
Focal adhesion kinase 1 (Homo sapiens), sequence (Q05397 whole entry, looked up): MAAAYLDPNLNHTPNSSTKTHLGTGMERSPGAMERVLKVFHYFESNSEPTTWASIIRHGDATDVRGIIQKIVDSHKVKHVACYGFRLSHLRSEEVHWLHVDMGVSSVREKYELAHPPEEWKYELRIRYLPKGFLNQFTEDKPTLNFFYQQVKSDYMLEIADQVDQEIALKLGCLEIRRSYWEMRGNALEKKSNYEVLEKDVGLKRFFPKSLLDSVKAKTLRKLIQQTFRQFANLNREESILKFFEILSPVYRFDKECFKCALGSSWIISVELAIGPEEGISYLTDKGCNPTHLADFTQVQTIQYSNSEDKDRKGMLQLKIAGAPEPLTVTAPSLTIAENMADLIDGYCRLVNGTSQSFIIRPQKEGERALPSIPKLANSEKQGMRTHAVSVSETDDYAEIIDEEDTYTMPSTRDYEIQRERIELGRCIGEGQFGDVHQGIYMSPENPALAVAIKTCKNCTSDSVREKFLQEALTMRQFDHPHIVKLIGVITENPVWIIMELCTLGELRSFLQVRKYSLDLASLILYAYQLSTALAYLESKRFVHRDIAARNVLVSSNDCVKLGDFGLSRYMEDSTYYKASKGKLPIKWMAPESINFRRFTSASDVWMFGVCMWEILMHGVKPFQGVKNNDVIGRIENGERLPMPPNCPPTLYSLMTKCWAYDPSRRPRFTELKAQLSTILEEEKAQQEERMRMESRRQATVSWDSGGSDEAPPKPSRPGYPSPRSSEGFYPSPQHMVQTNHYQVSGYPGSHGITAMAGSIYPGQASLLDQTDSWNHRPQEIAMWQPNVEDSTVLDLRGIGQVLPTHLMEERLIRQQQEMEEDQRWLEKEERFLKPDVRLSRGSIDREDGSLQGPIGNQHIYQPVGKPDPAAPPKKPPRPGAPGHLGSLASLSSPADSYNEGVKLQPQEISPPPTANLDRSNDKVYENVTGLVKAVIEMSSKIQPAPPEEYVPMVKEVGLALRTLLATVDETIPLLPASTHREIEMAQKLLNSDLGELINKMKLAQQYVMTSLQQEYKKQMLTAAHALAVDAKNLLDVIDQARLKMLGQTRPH
Luciferin 4-monooxygenase (Photinus pyralis), sequence (P08659 whole entry, looked up): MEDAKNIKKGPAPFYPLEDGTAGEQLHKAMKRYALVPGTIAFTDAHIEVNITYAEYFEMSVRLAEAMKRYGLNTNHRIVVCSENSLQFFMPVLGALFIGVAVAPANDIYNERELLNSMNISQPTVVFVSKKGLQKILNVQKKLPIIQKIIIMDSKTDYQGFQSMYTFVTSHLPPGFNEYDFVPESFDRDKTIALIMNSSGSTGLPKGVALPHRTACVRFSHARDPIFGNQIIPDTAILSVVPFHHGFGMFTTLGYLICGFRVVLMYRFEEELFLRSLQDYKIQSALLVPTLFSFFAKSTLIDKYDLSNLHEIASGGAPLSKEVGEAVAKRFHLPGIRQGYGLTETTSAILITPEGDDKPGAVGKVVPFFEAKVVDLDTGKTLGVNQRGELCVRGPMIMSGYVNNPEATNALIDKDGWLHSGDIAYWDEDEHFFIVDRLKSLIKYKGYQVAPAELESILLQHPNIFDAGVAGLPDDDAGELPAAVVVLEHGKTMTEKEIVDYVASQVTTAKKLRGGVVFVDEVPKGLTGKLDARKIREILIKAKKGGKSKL
Follistatin (Homo sapiens), sequence (P19883 whole entry, looked up): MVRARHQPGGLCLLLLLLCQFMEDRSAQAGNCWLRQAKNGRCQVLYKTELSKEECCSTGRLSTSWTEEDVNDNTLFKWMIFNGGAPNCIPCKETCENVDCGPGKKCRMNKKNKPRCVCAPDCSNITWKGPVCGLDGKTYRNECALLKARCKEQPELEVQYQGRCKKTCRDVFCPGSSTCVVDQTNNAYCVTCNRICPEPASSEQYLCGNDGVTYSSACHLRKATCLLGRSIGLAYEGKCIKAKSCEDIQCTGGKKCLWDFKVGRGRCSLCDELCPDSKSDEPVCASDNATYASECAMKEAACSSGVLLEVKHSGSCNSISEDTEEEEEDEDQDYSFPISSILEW

With `C=CC[C@@]1(C(=O)N(C)C)N=C(c2ccc(OCCCO)cc2)O[C@@H]1c1ccccc1N=[N+]=[N-]`, the composite z-score in test [1] amounted to 3.01; in test [2], 1.22; in test [3], 0.489; in test [4], 0.776; in test [5] it was 1.28; in test [6], 0.26. Besides, the composite z-score with Lefty1 is 0.406; in test [8] it was 1.33. Moreover, the z-score in test [7] was 0.857; in test [9], -9.07 (active).
As for `COCCOC(=O)N1C(=O)[C@@]2(c3cc(C#Cc4ccc(OC)cc4)ccc31)[C@H](c1ccccc1OCCO)N1[C@H](c3ccccc3)[C@H](c3ccccc3)OC(=O)[C@H]1[C@@H]2C(=O)N1CCN(c2ncccn2)CC1`, the composite z-score was 2.12 in [1]; 1.18 in test [2]; 0.863 in test [3]; -0.134 in [4]; 0.803 in test [5]; 0.404 in test [6]. Also, the composite z-score with Lefty1 is 0.361; in test [8], 0.816. The values for the z-score in test [7] and in test [9] were -1.18 and -1.1 (inactive), respectively.
With `O=C(c1ccccc1)N1Cc2ccccc2[C@@H]2OC(c3ccc(OCCCO)cc3)=N[C@]2(Cc2ccccc2)C1=O`, the composite z-score in [1] came to 2.33; in [2], 1.19; in [3], 0.319; in test [4], 0.924; in [5], 1.32; in test [6], 1.02. Also, the results for the composite z-score (in the test on Lefty1; in test [8]) were 0.838 and 0.765, respectively. Also, the z-score in test [7] is -0.411; in test [9] it was -0.976 (inactive).
Take `CN1C(=O)C2C=CC(C(O)c3ccc(I)cc3)N(N3CCCCC3)C2C1=O` (stereo not given): the composite z-score was 1.09 in test [1]; 1.21 in [2]; 0.578 in [3]; 0.924 in test [4]; 1.24 in test [5]; -0.148 in test [6]. For the same compound, the composite z-score in the test on Lefty1 was found to be 0.459; in test [8] it was 1.2. The z-score in [7] is 0.158; in test [9] it was -1.05 (inactive).
Consider `C=CCC(OC(C)=O)[C@@H]1[C@@H](N(Cc2ccc(-c3ccccc3)cc2)C(=O)Cc2ccc(F)cc2)c2cc(OCCCO)ccc2N1C(=O)c1ccc(-c2ccccc2)cc1` (stereo not given in full), for which the composite z-score is -0.414 in [1]; -1.03 in test [2]; -0.0744 in test [3]; 0.259 in [4]; 0.267 in test [5]; -0.297 in test [6]. For the same compound, the composite z-score in the test with Lefty1 is -0.0123; in test [8], -0.217. The values for the z-score in test [7] and in test [9] were 0.796 and 1.03 (inactive), respectively.
Regarding `O=C1NC(=O)C2C1C=CC(C(O)c1cccc3ccccc13)N2Nc1ccccn1` (stereo not given), the composite z-score in [1] is 1.97; in [2], 0.158; in test [3], 0.132; in test [4], -0.207; in [5] it was 0.169; in test [6] it was 0.11. Besides, the composite z-score was -0.34 with Lefty1 and 0.0591 in test [8]. Besides, the z-score in test [7] was 1.55; in test [9], 0.135 (inactive).
On to `O=C1OCCC/C=C\[C@H]2OC34C=CCN(c5ccc6ccccc6c5)C(=O)[C@H]3N(CCCCCCO)C(=O)[C@@H]4C12` (stereo not given in full), for which the composite z-score in test [1] is 1.79; in [2] it was 0.124; in test [3] it was -0.29; in [4] it was -1.74; in test [5], -0.179; in test [6], -0.943. In addition, the composite z-score with Lefty1 is -0.159; in test [8], -0.0279. In addition, the z-score in test [7] was 1.74; in [9], -1.47 (inactive).
`O=C(NCC(F)(F)F)[C@@H]1c2ccccc2C(=O)N(C2CCCCC2)[C@H]1c1ccc(CO)cc1`: the composite z-score in [1] was -0.216; in [2], 0.402; in [3] it was -0.013; in test [4], 0.403; in test [5], 0.173; in test [6], -0.179. For the same compound, the composite z-score with Lefty1 is -0.63; in [8] it was 0.807. In addition, the z-score in test [7] is 0.221; in test [9], -0.128 (inactive).
Regarding `C#CCN(Cc1ccccc1Br)C(/C=C/c1ccccc1)CO` (stereo not given), the composite z-score is 0.448 in test [1]; -0.265 in [2]; -0.102 in [3]; -0.171 in test [4]; -0.523 in test [5]; 0.774 in test [6]. For the same compound, the values for the composite z-score (in the test with Lefty1; in [8]) were 0.0437 and -0.618, respectively. In addition, the z-score is -1.01 in test [7] and 0.0615 (inactive) in test [9].
As for `C=CC[C@]1(C(=O)NCCCOC)N=C(c2ccc(OCCCO)cc2)O[C@H]1c1ccccc1N=[N+]=[N-]`, the composite z-score in [1] was 2.54; in [2], 1.22; in test [3], 0.143; in test [4] it was 0.967; in test [5], 1.26; in [6] it was 1.28. In addition, the composite z-score in the test on Lefty1 was -0.397; in [8], 0.542. The z-score is 0.688 in [7] and -8.19 (active) in test [9].
For `O=C1O[C@H](c2ccccc2)[C@H](c2ccccc2)N2[C@H]1[C@@H](C(=O)N1CCN(c3ncccn3)CC1)[C@]1(C(=O)Nc3ccc(C#CC4=CCCCC4)cc31)[C@H]2c1ccc(O)cc1`, the composite z-score was found to be 0.896 in test [1]; 1.21 in [2]; 0.0908 in test [3]; 0.756 in test [4]; 0.792 in [5]; 0.357 in test [6]. Also, the figures for the composite z-score (with Lefty1; in [8]) were 0.497 and 0.605, respectively. Also, the z-score in test [7] was -0.48; in [9] it was -0.0055 (inactive).
On to `[N-]=[N+]=Nc1ccccc1C[C@@]1(C(=O)NCCN2CCOCC2)N=C(c2ccc(OCCCO)cc2)O[C@@H]1c1ccccc1`, for which the composite z-score in test [1] was found to be 0.76; in test [2] it was 1.26; in [3], 0.85; in [4], 1.03; in [5], 1.3; in [6], 1.19. In addition, the composite z-score came to 0.7 with Lefty1 and 0.823 in [8]. In addition, the z-score was 0.662 in test [7] and -1.7 (inactive) in test [9].
On to `O=C1O[C@H](c2ccccc2)[C@H](c2ccccc2)N2[C@H]1[C@@H](C(=O)O)[C@]1(C(=O)Nc3ccc(C#CCCO)cc31)[C@H]2c1ccc(O)cc1`, for which the composite z-score in test [1] was 0.0887; in test [2], 0.0227; in test [3], 0.724; in test [4], -0.862; in [5], 0.771; in [6] it was -0.317. Further, the composite z-score in the test on Lefty1 is -0.279; in test [8], 0.349. Also, the z-score in test [7] is 1.07; in test [9], -1.72 (inactive).
For the compound `COCCOC(=O)N1C(=O)[C@@]2(c3cc(C#Cc4ccc(OC)cc4)ccc31)[C@H](c1ccc(O)cc1)N1[C@H](c3ccccc3)[C@H](c3ccccc3)OC(=O)[C@H]1[C@@H]2C(=O)NC[C@H](O)c1ccccc1`, the composite z-score in [1] is 0.522; in test [2], 1.22; in test [3] it was -0.0575; in test [4] it was 0.994; in [5], 1.3; in test [6], 1.4. Moreover, the composite z-score in the test with Lefty1 was 1.33; in test [8] it was 0.623. Also, the z-score in [7] is -1.51; in [9], 1.05 (inactive).
